# Screening results as filed in PubChem.
# NCOA2 inhibitor – inhibits human steroid receptor coactivator 2 | Q15596 | HEK293 GAL4-SRC2 luciferase reporter, luminescence | inhibition, % at 9 µM | actives 0.17% (n = 370,000);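 active means inhibition above the mean inhibition of all tested compounds plus 3 SD, set per campaign, cut at about 52% in these data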;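 further: 0% = DMSO treated cells and 100% = cells given Gossypol at 36 µM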
# NCOA1 inh – inhibits human SRC1 coactivator; Q15788; HEK293 GAL4-SRC1 luciferase reporter, luminescence; inhibition, % at 3.6 µM; actives 0.12% (n = 360,000);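 active means inhibition above the campaign mean plus 3 SD, with each screening campaign given its own cutoff, cut at about 60% in these data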;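 further: 0% = DMSO treated cells and 100% = gossypol at 36 µM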
# NR5A2 inv ag – inverse agonists of human LRH-1 (NR5A2) | HEK293T StAR-luciferase reporter, LRH-1 transfected, 24 h | inhibition, % at 3.6 µM | O00482 | actives 0.13% (n = 360,000);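 active means inhibition above the mean inhibition of all tested compounds plus 3 SD, cut at about 73% in these data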;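 further: 0% = DMSO wells and 100% = reporter-only cells lacking LRH-1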
# NR2F2 inh – blocks human COUP-TFII nuclear receptor; HEK293T NGFI-A luciferase reporter, luminescence; inhibition, % at 8.6 µM; actives 0.7% (n = 370,000); AID 686940;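 active means inhibition above a per-plate cutoff, mean inhibition of test wells between control levels plus 3 SD, cut at about 38% in these data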;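 further: cells cotransfected with COUP-TFII expression vector driving the NGFI-A reporter; 0% = median of COUP-TF2 test wells and 100% = reporter-only cells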
# SRC3 inh – inhibitors of human steroid receptor coactivator 3 (SRC3) | HEK293 GAL4-SRC3 luciferase reporter, luminescence | AID 588352 | inhibition, % at 3.6 µM | Q9Y6Q9 | actives 0.17% (n = 360,000);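 active means inhibition above a per-campaign cutoff, the mean of all compounds plus 3 SD, cut at about 60% in these data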;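 further: 0% = DMSO-treated cells and 100% = gossypol-treated cells at 36 µM; higher means less SRC3-driven luciferase light from the GAL4 reporter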
# Active calls of the source: *; i = inactive; x = no result shown. Shown are actives, neighbours in structure and some others; about 0.84% of the full set was active somewhere.
SMILES,NCOA2 inhibitor,NCOA1 inh,NR5A2 inv ag,NR2F2 inh,SRC3 inh
S=C(Nc1ccc(Cl)cc1)c1nc2ccccc2s1,-33.1,-59.0,-45.0,-23.3,-67.5
COC(=O)c1cc(C)nc2c1C(=O)C(=O)C=C2N1CCOCC1,56.8*,61.6*,21.8,41.7*,71.1*
COc1ccc(S(=O)(=O)N2CCCCCC2)c2ccccc12,7.3,x,x,1.0,x
CCOC(=O)[C@]12CCCC=C1N(Cc1ccc(OC)cc1)C(=O)[C@@H]2CC(=O)NCc1cccc(C(F)(F)F)c1,-1.2,x,x,20.6,x
Cc1ccc(NC2=C/C(=N/S(=O)(=O)c3cccs3)c3ccccc3C2=O)cc1,-72.2,-66.3,-101.4,-23.8,73.0*
COc1ccc(-c2csc3ncnc(NCCO)c23)cc1,58.6*,54.1,11.7,27.8,54.3
COc1cc(C2c3cc4c(cc3C(OC3OC5COC(c6cccs6)OC5C(O)C3O)C3COC(=O)C23)OCO4)cc(OC)c1O (centres undefined),-3.0,80.6*,65.0,-21.9,76.7*
CCCCN=C(N)NC(=O)c1ccccc1,-33.0,x,x,-7.9,x
CC1=C(C(=O)OCc2ccc3c(c2)OCO3)C(c2ccc(O)c([N+](=O)[O-])c2)NC(=O)N1 (centres undefined),56.0*,51.5,-1.2,23.3,57.5
O=C(O)CC(SCC(=O)Nc1ccc(Cl)c(S(=O)(=O)N2CCOCC2)c1)C(=O)O (centres undefined),16.5,0.1,2.8,-7.5,3.6
CCN(CC)c1ccc(/C=N/NC(=O)c2cccc(S(=O)(=O)Nc3ccccc3OC)c2)cc1,-5.4,8.6,24.4,-9.0,-5.9
CN(C)C(=O)c1ccc(NC(=O)c2cccc(S(=O)(=O)N3CCCCCC3)c2)cc1,-13.2,-4.9,-21.7,6.4,-13.2
CCN(CC)c1ccc(NC(=O)CCCCC(=O)Nc2ccc(N(CC)CC)cc2)cc1,56.9*,6.3,3.1,30.8,31.9
Cc1cn([C@@H](CCCCNC(=O)OC(C)(C)C)C(=O)NCCCCCCCCCCC(=O)N2CCN(C(=O)OC(C)(C)C)CC2)nn1,x,35.1,34.6,x,63.5*
c1csc(C2=Nn3c(nnc3-c3ccncc3)SC2)c1,43.0,64.9*,40.9,29.5,60.1
Cc1cc(NC(=O)c2ccccc2)c(Cl)cc1N,65.7*,5.3,0.0,15.9,5.7
O=C(Nc1ccc([N+](=O)[O-])cc1)c1ccc(Cn2cc([N+](=O)[O-])cn2)cc1,-26.2,54.2,78.3*,-0.1,48.3
COc1cc(/C=C2\CC/C(=C\c3ccc(OCCO)c(OC)c3)C2=O)ccc1OCCO,-18.6,-19.2,16.3,-6.3,-5.5
COC(=O)c1ccc(N2C(c3cc(OC)cc(OC)c3)=Cc3ccc(OC)cc3C2CC(=O)c2ccco2)cc1 (centres undefined),12.9,x,8.9,2.1,x
CSc1ccccc1OCc1cc(C(=O)NC(C)c2cnn(C)c2)no1 (centres undefined),-16.5,-46.7,-24.9,-7.5,-28.9
COC(=O)c1cc(S(=O)(=O)N2CCOCC2)c(Cl)cc1N1CCOCC1,-16.9,-16.3,8.1,-7.3,-22.1
CCCCCCCCCn1c2c(c(=N)c3c1CCC3)CCCC2,x,49.6,89.2*,x,81.3*
Cc1cccc(OCc2n(CC(=O)OC3CC(C)CCC3C(C)C)c3ccccc3[n+]2C)c1 (centres undefined),x,6.7,13.8,x,25.7
O=C1C=CC2(C=C1)O[C@H](Cc1ccccc1)[C@@H](Cc1ccccc1)O2,53.6*,-203.7,70.9,99.6*,-189.6
CCN(CC)c1ccc(/C=N/NC(=O)c2cccc(S(=O)(=O)Nc3ccccc3OC)c2)c(O)c1,32.3,73.5*,32.6,-17.3,80.7*
SMILES,NCOA2 inhibitor,NCOA1 inh,NR5A2 inv ag,NR2F2 inh,SRC3 inh
CCC(=O)NC(c1ccc(Cl)cc1Cl)c1ccc2cccnc2c1O (centres undefined),16.0,26.6,65.3,-15.8,56.2
COc1ccccc1-n1cc([C@@H]2C[C@H]3CN(c4ccccc4)C(=O)[C@]34CCCN24)cn1,-31.6,55.3,52.6,7.0,63.9*
CCOC(=O)c1ccc(-c2ccc(N3C(c4cccc(OC)c4)=Cc4ccc(F)cc4C3CC(C)=O)cc2)cc1F (centres undefined),59.6*,x,20.7,16.5,x
N#Cc1c([N+](=O)[O-])cc([N+](=O)[O-])cc1S(=O)(=O)Cc1ccccc1,61.0*,-8.5,31.6,6.0,-23.2
O=C1C=CC2(O[C@H](c3ccccc3)[C@@H](c3ccccc3)O2)[C@H](Sc2ccccc2O)C1,37.5,-131.2,30.9,86.6*,-78.9
CC(C)(C)NC(=O)COC(=O)c1snc(C(=O)NC2CCCCC2)c1N,35.7,16.8,29.6,66.8*,15.5
CC(C)n1cnc2c(NCc3ccccc3)cc(N[C@H](C)CO)cc21,x,89.0*,89.5*,x,92.0*
Cc1ccc(/C=C2/SC(=S)N(CCCC(=O)Nc3cc([N+](=O)[O-])ccc3O)C2=O)cc1,55.0*,-27.9,3.2,24.4,13.5
COc1ccc(-n2c(SCC(=O)Nc3ccc(S(=O)(=O)Nc4cc(C)nc(C)n4)cc3)nnc2-c2ccco2)cc1,15.8,x,x,16.4,x
O=C(CCc1ccccc1)N[C@H]1[C@@H](OC(=O)c2ccco2)CCC[C@@]12C(=O)N(Cc1ccccc1)c1ccccc12,14.9,x,x,-7.9,x
CCC(=O)N[C@@H]1C[C@@H]2O[C@@H](CO)CC[C@@H]2O[C@@H]1CCc1ccc(-c2cccc(OC)c2)cc1,9.4,x,x,6.8,x
CC1=CC(=O)C=C(C)C1=NOS(=O)(=O)c1ccccc1,-9.9,-5.8,22.3,-10.6,-7.7
C(=NNc1ccc2ccccc2n1)c1ccccn1,-19.8,72.1*,79.8*,-45.5,68.4*
Cc1ccc(NCCN(C)C)c2c(=O)c3cc(O)ccc3sc12,-68.7,64.0*,43.0,-93.7,58.8
CC(C)(C)c1ccc(C(=O)Nc2sc3c(c2C(=O)O)CCC3)cc1,67.6*,66.8*,84.4*,29.2,77.4*
COC(=O)[C@@]12CCCCC3=C1N(CCC3)C(=O)[C@H]2CC(=O)NCc1ccccc1,-10.3,x,x,13.9,x
O=C(Cn1nnc(-c2ccc(N3CCOCC3)cc2)n1)c1ccccc1,-12.8,x,x,-8.7,x
COc1cccc(-c2nc(-c3ccccn3)no2)c1,58.5*,x,x,34.2,x
Cc1ccc2nc(C(F)(F)F)c(C#N)c(N)c2c1,54.0*,37.8,24.6,34.0,35.6
O=C(CN1C(=O)c2ccccc2S1(=O)=O)c1cccc(Br)c1,-16.0,3.2,11.8,2.4,10.9
C#CCN1C(=O)[C@]2(OCCC=C[C@H]2C)c2cc(OC)ccc21,-0.5,x,x,3.0,x
Cc1ccc(CN2CCCC2(C)C(=O)NC(C)C)cc1 (centres undefined),17.2,12.2,2.2,-14.0,5.5
Cc1ccc(CSc2nnc(-c3cc(-c4ccc(F)cc4)n[nH]3)n2N)cc1,-18.5,x,x,10.3,x
CC(=O)C1=C(C)N(Cc2ccc(Br)cc2)C(=S)NC1c1cccc(F)c1 (centres undefined),-26.0,x,x,10.4,x
Cc1cc(C(=O)CSc2nnc(-c3ccccc3)n2-c2ccccc2)c(C)n1-c1ncn[nH]1,7.0,6.2,5.7,7.5,-0.8
